Our source for the growth inhibition values is PubChem BioAssay (NCI).

The panel holds about 79,000 compounds, 15% with a hit somewhere; the sample as a whole holds those more often. A number with no mark means an inactive call. Activity calls are given as the source filed them. Cut-off read from the data, not from the text of the source: active = growth inhibition above about 70%; inactive = the rest.

A short description of assay [1]: NCI Yeast Anticancer Drug Screen. Data for the rad50 strain (AID 155).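 Note: 0% = growth of vehicle-only cultures of the same strain.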 The settings on record: S. cerevisiae rad50 strain growth inhibition, active compounds read high. In a few lines:
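Genetically altered yeast (DNA repair pathway); compound treatment; growth inhibition vs vehicle ctrl.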

The nature of assay [2]: NCI Yeast Anticancer Drug Screen. Data for the mec2-1 strain (AID 157). The settings on record: S. cerevisiae mec2-1 strain, active compounds read high. In a few lines: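 Vehicle-treated cultures served as reference for growth inhibition of compound-exposed mec2-1 yeast.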
A short description of assay [3]: NCI Yeast Anticancer Drug Screen. Data for the sgs1 mgt1 strain (AID 161).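 Note: 0% = growth of cultures given vehicle only.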 The settings on record: S. cerevisiae sgs1 mgt1 strain, active compounds read high. In a few lines: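 Genetically altered yeast, compound exposure, growth inhibition relative to vehicle.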
Assay [4] is described as follows: NCI Yeast Anticancer Drug Screen. Data for the cln2 rad14 strain (AID 165).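 Note: 0% = growth equal to vehicle treated cultures.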 The note with it: S. cerevisiae cln2 rad14 strain, active compounds read high. In a few lines:
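Each compound was tested on cln2 rad14 yeast. Inhibition of growth was calculated against vehicle-exposed controls.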

Assay [5] is described as follows: NCI Yeast Anticancer Drug Screen. Data for the bub3 strain (AID 167). The settings on record: S. cerevisiae bub3 mutant strain, active compounds read high. A digest of the protocol: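 Yeast carrying a defined mutation is treated with each compound, and growth is compared with that of vehicle-exposed cells to give inhibition.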
Assay [6] can be described thus: NCI Yeast Anticancer Drug Screen. Data for the mlh1 rad18 strain (AID 175). The settings on record: S. cerevisiae mlh1 rad18 strain growth inhibition, active compounds read high. A digest of the protocol:
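Vehicle-treated cultures served as the reference for growth inhibition in a yeast strain carrying DNA damage repair alterations exposed to each compound.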

[7] abbreviates: at 5.0 µM (retest, dose inferred, filed as 0.5).
The mark [8] stands for this setting: at 50.0 µM (retest, dose inferred, filed as 5.0).

For `CC(=O)n1c(=S)n(C(C)=O)c2ccccc21`, the growth inhibition in assay [1] (setting [7]) was 2%; in assay [1] (setting [8]) it was 83% (active); in assay [1] (at 50.0 µM) it was 51.5%; in assay [2] (setting [7]), -16%; in assay [2] (setting [8]), 89% (active); in assay [2] (at 50.0 µM) it was 54.4%. Besides, the growth inhibition in assay [3] (setting [7]) is -24%; in assay [3] (setting [8]), 76% (active); in assay [3] (at 50.0 µM), 40.2%; in assay [4] (setting [7]) it was 10%; in assay [4] (setting [8]) it was 39%; in assay [4] (at 50.0 µM) it was 67.8%. Besides, the growth inhibition is -23% in assay [5] (setting [7]); 76% (active) in assay [5] (setting [8]); 71.1% (active) in assay [5] (at 50.0 µM); -13% in assay [6] (setting [7]); 94% (active) in assay [6] (setting [8]); 30.1% in assay [6] (at 50.0 µM).

As to `O=S(=O)(N/N=C/c1ccc(Cl)cc1Cl)c1ccccc1`, the growth inhibition is -20% in assay [1] (setting [7]); -11% in assay [1] (setting [8]); -19.3% in assay [1] (at 50.0 µM); -4% in assay [2] (setting [7]); -11% in assay [2] (setting [8]); -10.3% in assay [2] (at 50.0 µM). For the same compound, the growth inhibition in assay [3] (setting [7]) is 10%; in assay [3] (setting [8]), -14%; in assay [3] (at 50.0 µM) it was -12.4%; in assay [4] (setting [7]) it was -16%; in assay [4] (setting [8]), -15%; in assay [4] (at 50.0 µM) it was -26.9%. The growth inhibition in assay [5] (setting [7]) is 17%; in assay [5] (setting [8]) it was 22%; in assay [5] (at 50.0 µM), -16.6%; in assay [6] (setting [7]), 8%; in assay [6] (setting [8]), 4%; in assay [6] (at 50.0 µM) it was 14%.

Regarding `Cc1ccc(CC2(C(=O)O)Cc3ccc(C)cc3C2)cc1` (stereo not given), the growth inhibition in assay [1] (setting [7]) was -1%; in assay [1] (setting [8]) it was 100% (active); in assay [1] (at 50.0 µM), 78.3% (active); in assay [2] (setting [7]) it was -12%; in assay [2] (setting [8]), 100% (active); in assay [2] (at 50.0 µM), 86.3% (active). In addition, the growth inhibition was -10% in assay [3] (setting [7]); 100% (active) in assay [3] (setting [8]); 89.3% (active) in assay [3] (at 50.0 µM); 1% in assay [4] (setting [7]); 100% (active) in assay [4] (setting [8]); 91.2% (active) in assay [4] (at 50.0 µM). Besides, the growth inhibition was 6% in assay [5] (setting [7]); 100% (active) in assay [5] (setting [8]); 91% (active) in assay [5] (at 50.0 µM); 5% in assay [6] (setting [7]); 99% (active) in assay [6] (setting [8]); 92.3% (active) in assay [6] (at 50.0 µM).

For the compound `COc1ccc2c(c1)CCC1C2CCC2(C)C(=O)C(SC3=NC=NC4=NC=NC43)CC12` (stereo not given), the growth inhibition in assay [1] (setting [7]) was 24%; in assay [1] (setting [8]), 97% (active); in assay [1] (at 50.0 µM), 97% (active); in assay [2] (setting [7]), 25%; in assay [2] (setting [8]), 99% (active); in assay [2] (at 50.0 µM) it was 92.7% (active). For the same compound, the growth inhibition in assay [3] (setting [7]) was 49%; in assay [3] (setting [8]) it was 99% (active); in assay [3] (at 50.0 µM), 96.7% (active); in assay [4] (setting [7]), -3%; in assay [4] (setting [8]) it was 98% (active); in assay [4] (at 50.0 µM), 91.8% (active). The growth inhibition in assay [5] (setting [7]) is 19%; in assay [5] (setting [8]), 97% (active); in assay [5] (at 50.0 µM), 92.2% (active); in assay [6] (setting [7]) it was 20%; in assay [6] (setting [8]) it was 98% (active); in assay [6] (at 50.0 µM), 96.2% (active).

Regarding `O=C(C[n+]1ccccc1Cl)c1ccc(F)cc1`, the growth inhibition was -3% in assay [1] (setting [7]); 99% (active) in assay [1] (setting [8]); -8% in assay [1] (at 50.0 µM); -1% in assay [2] (setting [7]); 100% (active) in assay [2] (setting [8]); -0.8% in assay [2] (at 50.0 µM). Also, the growth inhibition was -1% in assay [3] (setting [7]); 99% (active) in assay [3] (setting [8]); 11.7% in assay [3] (at 50.0 µM); -3% in assay [4] (setting [7]); 99% (active) in assay [4] (setting [8]); 79.5% (active) in assay [4] (at 50.0 µM). In addition, the growth inhibition in assay [5] (setting [7]) is 4%; in assay [5] (setting [8]), 99% (active); in assay [5] (at 50.0 µM), 1.45%; in assay [6] (setting [7]), -1%; in assay [6] (setting [8]), 99% (active); in assay [6] (at 50.0 µM), -12%.

For `CN1C(=O)c2cccc3c([N+](=O)[O-])ccc(c23)C1=O`, the growth inhibition is -2% in assay [1] (setting [7]); 55% in assay [1] (setting [8]); 79.3% (active) in assay [1] (at 50.0 µM); -30% in assay [2] (setting [7]); 65% in assay [2] (setting [8]); 17% in assay [2] (at 50.0 µM). Moreover, the growth inhibition in assay [3] (setting [7]) is 3%; in assay [3] (setting [8]) it was 68%; in assay [3] (at 50.0 µM) it was 73.2% (active); in assay [4] (setting [7]) it was 10%; in assay [4] (setting [8]) it was 84% (active); in assay [4] (at 50.0 µM), 56.1%. For the same compound, the growth inhibition in assay [5] (setting [7]) is -9%; in assay [5] (setting [8]) it was 80% (active); in assay [5] (at 50.0 µM), 10.2%; in assay [6] (setting [7]), 15%; in assay [6] (setting [8]) it was 75% (active); in assay [6] (at 50.0 µM) it was 27.6%.

With `CC(C)(C)CC(C)(C)N[P+](NC(C)(C)CC(C)(C)C)(NC(C)(C)CC(C)(C)C)NC(C)(C)CC(C)(C)C`, the growth inhibition in assay [1] (setting [7]) was 89% (active); in assay [1] (setting [8]), 98% (active); in assay [1] (at 50.0 µM), 83.2% (active); in assay [2] (setting [7]) it was 97% (active); in assay [2] (setting [8]), 99% (active); in assay [2] (at 50.0 µM), 88.3% (active). Moreover, the growth inhibition in assay [3] (setting [7]) was 81% (active); in assay [3] (setting [8]) it was 99% (active); in assay [3] (at 50.0 µM), 91.5% (active); in assay [4] (setting [7]), 84% (active); in assay [4] (setting [8]) it was 99% (active); in assay [4] (at 50.0 µM) it was 90.7% (active). Also, the growth inhibition is 96% (active) in assay [5] (setting [7]); 99% (active) in assay [5] (setting [8]); 90.5% (active) in assay [5] (at 50.0 µM); 94% (active) in assay [6] (setting [7]); 98% (active) in assay [6] (setting [8]); 90.7% (active) in assay [6] (at 50.0 µM).

As for `Cc1ccc(S(=O)(=O)Oc2c([N+](=O)[O-])cc(C)cc2[N+](=O)[O-])cc1`, the growth inhibition was 29% in assay [1] (setting [7]); 54% in assay [1] (setting [8]); 96.6% (active) in assay [1] (at 50.0 µM); 10% in assay [2] (setting [7]); 29% in assay [2] (setting [8]); 97.6% (active) in assay [2] (at 50.0 µM). The growth inhibition is 14% in assay [3] (setting [7]); 21% in assay [3] (setting [8]); 98.2% (active) in assay [3] (at 50.0 µM); -1% in assay [4] (setting [7]); 17% in assay [4] (setting [8]); 82.7% (active) in assay [4] (at 50.0 µM). The growth inhibition in assay [5] (setting [7]) was 5%; in assay [5] (setting [8]), 34%; in assay [5] (at 50.0 µM) it was 94% (active); in assay [6] (setting [7]) it was 17%; in assay [6] (setting [8]), 59%; in assay [6] (at 50.0 µM), 95.1% (active).

For `Nc1ccc(-c2ccc(N)cc2S(=O)(=O)O)c(S(=O)(=O)O)c1`, the growth inhibition is 2% in assay [1] (setting [7]); 0% in assay [1] (setting [8]); -27.6% in assay [1] (at 50.0 µM); 0% in assay [2] (setting [7]); -5% in assay [2] (setting [8]); -14.2% in assay [2] (at 50.0 µM). The growth inhibition in assay [3] (setting [7]) was -1%; in assay [3] (setting [8]) it was -1%; in assay [3] (at 50.0 µM), -5.9%; in assay [4] (setting [7]) it was -2%; in assay [4] (setting [8]), -5%; in assay [4] (at 50.0 µM) it was 23.4%. The growth inhibition in assay [5] (setting [7]) is 2%; in assay [5] (setting [8]), 7%; in assay [5] (at 50.0 µM), 1.8%; in assay [6] (setting [7]), -7%; in assay [6] (setting [8]), -4%; in assay [6] (at 50.0 µM), -38.7%.

For the compound `Oc1c(Cl)cccc1-c1ccccc1`, the growth inhibition in assay [1] (setting [7]) was 2%; in assay [1] (setting [8]), -5%; in assay [1] (at 50.0 µM), 20.1%; in assay [2] (setting [7]), -21%; in assay [2] (setting [8]), 0%; in assay [2] (at 50.0 µM) it was 12.2%. For the same compound, the growth inhibition in assay [3] (setting [7]) is 1%; in assay [3] (setting [8]) it was 10%; in assay [3] (at 50.0 µM), 36.9%; in assay [4] (setting [7]), 1%; in assay [4] (setting [8]) it was -14%; in assay [4] (at 50.0 µM), 1.9%. For the same compound, the growth inhibition in assay [5] (setting [7]) was 7%; in assay [5] (setting [8]), -4%; in assay [5] (at 50.0 µM), 4.45%; in assay [6] (setting [7]), -1%; in assay [6] (setting [8]), 8%; in assay [6] (at 50.0 µM) it was 67.8%.
